Here are results for 40 molecules from PubChem BioAssay (Tox21).

The structures appear in SMILES notation. Values without a mark were called inactive. Entries that show only a call come without a potency. Active and inactive are the calls of the source. The call rests on the fitted dose curve; in most records, active means well fitted activation curve with a large enough effect in the repeat runs; inconclusive means weak or mixed curves; inactive means flat fitted curve, though single readings scatter.

A short description of the assay: A CellTox Green Cytotoxicity Assay to monitor cytotoxicity in HepG2 cells - 0 hour (AID 1224882). Further: nearly all actives have a fitted effect of over 35% in size. The conditions noted are these: CellTox Green fluorescence; series mostly up to 76.8 µM. The text has this: National Center for Advancing Translational Sciences [NCATS]
NIH Chemical Genomics Center [NCGC]
U.S. Environmental Protection Agency [EPA]
National Institutes of Environmental Health Sciences [NIEHS]
National Toxicology Program [NTP]
Cell-based models are critical for drug discovery. Determining the natural cytotoxic effects resulting from test compounds is an essential research activity. A CellTox Green Cytotoxicity Assay to monitor cytotoxicity in real time of continues cell culture during 40 hours of the compound treatment was used to screen Tox21 10K library compounds in HepG2 cells. CellTox Green Cytotoxicity Assay is a nonlytic, homogeneous, biofluorescent method to measure cytotoxicity in cell culture after experimental manipulation. The assay system uses a proprietary asymmetric cyanine dye that is excluded from viable cells but preferentially stains the dead cell's DNA. […] Viable cells produce no appreciable increases in fluorescence. Therefore, the fluorescence signal produced by the binding interaction with dead cell DNA is proportional to cytotoxicity.
The mixture of HepG2 cell suspension and reagents were dispensed at 600cells/6 ul/well in 1536-well tissue culture treated black solid bottom plates using a Multidrop dispenser. After the assay plates were incubated at a 37 C/5% CO2 incubator for 5 hours, 23 nL of compounds dissolved in DMSO, positive and negative controls was transferred to the assay plate by a pintool work station. The plates were incubated at 37 C for 40 hours. The fluorescence intensity were measured at 0h, 8h, 16h, 24h, 32h and 40h time points using ViewLux plate reader during compound treatment.
As to `NCC1(Cc2noc(=O)[nH]2)CCCCC1`, the Potency entry is “inactive”. Turning to `OCC1CCC(CO)CC1` (stereo not given), the Potency result was “inactive”. As for `Cc1ccccc1C(N)=O`, the Potency result is “inactive”. Still for that read-out and setting: with `COc1ccc2c(c1)c1c3n2CCN(C)C3=NCC1` the entry was “inactive”; with `CCCCCCCCCOC(=O)c1ccccc1C(=O)OCCCCCCCCC`, “inactive”. With `CC(=O)c1cc(C)oc1C`, the Potency result is “inactive”. The same measure, in the same setting: with `CN(C)CCCO[C@@H]1[C@H]2OC(C)(C)O[C@H]2O[C@@H]1C(O)CO` (stereo not given in full) the entry was “inactive”; with `C/C(CC(C)C)=N\O`, “inactive”. For `CCOC(=O)CC1(C)OCC(C)O1` (stereo not given), the Potency entry was “inactive”. On to `Cc1cccc(Cl)c1`, for which the Potency entry was “inactive”.

Take `O=Cc1cc2ccccc2o1`: the Potency result was “inactive”. Same read-out and setting: with `CC(=O)O[C@H]1C[C@@H]2CC[C@@]1(C)C2(C)C` the entry was “inactive”; with `CC(=O)CC(=O)OC(C)(C)C`, “inactive”. With `[O]=[Mo](=[O])=[O]`, the cytotoxicity was -4.74% [at 15.8 µM]. As to `CC(C)(CO)C(O)C(=O)NCCCO` (stereo not given), the Potency entry is “inactive”. Take `O=C1CCC(=O)N1Cl`: the Potency result is “inactive”. On the same count and under the same terms, with `CC(=O)OC(C)=O` the entry was “inactive”; with `CC(=O)C(C)O` (stereo not given), “inactive”.

In the case of `CC(C)(C)NC[C@H](O)COc1cccc2c1CCCC2=O`, the Potency result is “inactive”. Consider `CCCCSCCCC`, for which the Potency result is “inactive”. `CC(C)Nc1ccccc1`: the Potency result is “inactive”.

Regarding `CO/N=C(/C(=O)N[C@@H]1C(=O)N2C(C(=O)[O-])=C(C[n+]3ccn4ncccc43)CS[C@H]12)c1nsc(N)n1`, the Potency entry is “inactive”. On to `COC(=O)c1ccccc1C(=O)O`, for which the Potency entry was “inactive”.

For `Cc1c(C(=O)c2c[nH]n(C)c2=O)ccc(S(C)(=O)=O)c1C1=NOCC1`, the Potency result was “inactive”. In the case of `COc1cc2c(cc1OC)C(=O)C(CC1CCN(Cc3ccccc3)CC1)C2` (stereo not given), the Potency result is “inactive”. `CCCCCC(C)O` (stereo not given): the Potency entry was “inactive”. `C=CCN1C[C@H](C(=O)N(CCCN(C)C)C(=O)NCC)C[C@@H]2c3cccc4[nH]cc(c34)C[C@H]21`: the Potency entry was “inactive”. Still for that read-out and setting: with `CCCCCCC1(C)CCC(=O)O1` (stereo not given) the entry was “inactive”; with `Nc1nc(-c2ccccc2)c(Br)c(=O)[nH]1`, “inactive”. Take `CC(C)NC(=O)c1ccc(C=O)cc1`: the Potency result was “inactive”. For `CCCCCCCCCCCCCCC(=O)NC(CO)CCCCCCCCCCCCCC` (stereo not given), the Potency result is “inactive”. `CCCC(=O)OC/C=C(\C)CCC=C(C)C`: the Potency entry was “inactive”. The same measure, in the same setting: with `CC(=O)OCC(=O)Nc1cc(C#N)cc(NC(=O)COC(C)=O)c1Cl` the entry was “inactive”; with `Cc1ccc2c(c1)C(=O)c1ccccc1C2=O`, “inactive”; with `Cc1ccc(C)c([N+](=O)[O-])c1`, “inactive”. For the molecule `O=S(=O)(O)c1ccc2c(N=Nc3ccc(S(=O)(=O)O)c4ccccc34)c(O)c(S(=O)(=O)O)cc2c1`, the cytotoxicity is -11.5% [at 6.97 µM].

For `CC/C=C\CCOC(=O)c1ccccc1O`, the Potency entry is “inactive”.

As to `O=C(Cl)c1ccccc1[N+](=O)[O-]`, the Potency result was “inactive”. On to `c1ccc2cnccc2c1`, for which the Potency entry is “inactive”. Regarding `C[Si]1(C)O[Si](C)(C)O[Si](C)(C)O[Si](C)(C)O[Si](C)(C)O1`, the Potency result is “inactive”.
